About 83,000 compounds went through this panel and 20% of them were active in at least one assay; those are over-represented in the sample as a whole.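 Interpretation: 100, growth as untreated; towards 0, rising growth inhibition; 0, no net growth; 0 to -100, cell death. Compounds scoring below 10 were considered active.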 A number with no mark means an inactive call. Active and inactive are the calls of the source.
Experiments:
Assay in all cases: NCI-60 one-dose screen, 48 h (100 = growth as untreated, 0 = no growth, -100 = all killed)
Details in all cases: 10 µM unless noted
[1] = test system: DU-145 prostate
[2] = test system: K-562 leukemia
[3] = test system: MALME-3M melanoma
[4] = test system: MDA-MB-231 breast
[5] = test system: RXF 393 renal
[6] = test system: SF-268 CNS
[7] = test system: SF-295 CNS
[8] = test system: SF-539 CNS
[9] = test system: UACC-257 melanoma
[10] = test system: HCT-15 colon
[11] = test system: HT29 colon
[12] = test system: SNB-75 CNS
[13] = test system: SNB-19 CNS
[14] = test system: U251 CNS
[15] = test system: PC-3 prostate
[16] = test system: SK-MEL-5 melanoma
[17] = test system: UACC-62 melanoma
[18] = test system: LOX IMVI melanoma
[19] = test system: SK-MEL-28 melanoma
[20] = test system: M14 melanoma

SMILES	growth [1]	growth [2]	growth [3]	growth [4]	growth [5]	growth [6] [%]	growth [7]	growth [8]	growth [9] [%]	growth [10]	growth [11]	growth [12] [%]	growth [13] [%]	growth [14]	growth [15] [%]	growth [16]	growth [17]	growth [18]	growth [19] [%]	growth [20]
O=C(Nc1ccc(F)cc1)Nc1ccc(NC(=O)c2cc(Cl)nc3ccccc23)cc1	57%	58.5%	53.7%	45.9%	86.9%	68.1	64.6%	35.6%	79.8	98.7%	65.3%	67.2	49.7	62.8%	59.4	70.1%	72%	55%	77.7	
CC(C)N1C(=O)S/C(=C2/SC(=O)N(C(C)C)C2=O)C1=O	91.8%	94.4%	90.4%	76.2%	99.2%	94.8	101%	86.4%	99	95.9%	102%	64.8	93.3		98.2	93.9%	91.6%	91.9%	105	
O=C1Nc2cc(-c3cccc([N+](=O)[O-])c3)ccc2/C1=C/c1ccc[nH]1	111%	72.2%	89%	39.5%	82.1%	97.1	99.8%	93.5%	107	28%	91.1%	64.6	101	98.8%	86.8	70.3%	83.9%	90%	106	
CCCCCCCCOc1ccc(/C=N/Nc2cc(C)nc3ccc(Br)cc23)cc1	33.5%	10.7%	40.8%	33.2%	88.3%	86.3	78.8%	32.6%	84	21%	11.9%	20	76.1	16.5%	60.8	76.9%	92.7%	22.4%	80.9	
CCN(CC)c1ccc(/C=N/NC(=O)CSc2nc3ccccc3c(=O)n2Cc2ccc(S(N)(=O)=O)cc2)c(O)c1	37.8%	6.12% (active)	31.3%	25.3%	42.6%	18.6	20.3%	27.9%	13	47.5%	32.1%	38.8	41.8	24.4%	48.8	5.72% (active)	6.51% (active)	1.32% (active)	33.1	
CCN(c1ccccc1)S(=O)(=O)c1cc([N+](=O)[O-])ccc1Cl	94%		67.6%	56.3%	40.7%	77.4	110%	36.2%	64.6	75.7%	63%	66.2	85	59.2%	76.8	45.3%	57.5%	52.4%		70.9%
Cc1nc2sccn2c1-c1cn2ccsc2n1	76.3%		77.7%	81.3%	77.5%	102	89.9%	90.5%	91	70.3%	99.3%	84.8	93.1	90.8%	94.6	65.6%	83.4%	98.4%	104	93.7%
COc1cc2c(c(OC)c1OC)-c1ccc(NNC(=S)N(Cc3cccc(C[N+](Cc4cccc(CNC56CC7CC(CC(C7)C5)C6)c4)(Cc4cccc(CNC56CC7CC(CC(C7)C5)C6)c4)Cc4cccc(CN(C(=S)NNc5ccc6c(cc5=O)[C@@H](NC(C)=O)CCc5cc(OC)c(OC)c(OC)c5-6)C56CC7CC(CC(C7)C5)C6)c4)c3)C34CC5CC(CC(C5)C3)C4)c(=O)cc1[C@@H](NC(C)=O)CC2 (stereo partly drawn)	21.3%		-48.1% (active)	-26.3% (active)	20.2%	18.3	20.3%	0.867% (active)	43.1	9.96% (active)	-5.79% (active)	31.7	16	5.78% (active)	12.2	-94.2% (active)	15.5%	-20.1% (active)		-53.4% (active)
COc1ccc(CCn2cncc2-c2c[nH]c3ccccc23)cc1	102%	87%	90.8%	74.5%	87.8%	80.9	74.1%	93.4%	102	93.1%	82.9%	44.4	91.4			88.2%	81.6%	88.3%	101	92.6%
O=c1[nH]nc(-c2ccccc2)c2sc3ncc(-c4ccc(Br)cc4)n3c12	28.6%	16.1%	52.4%	69.1%	57.9%	51	48.9%	41.3%	66	94.5%	9.13% (active)	19.7	44.7	38.9%	50.2	78.9%	47.5%	36.9%	57.6	
CCOc1ccc(/C=N/Nc2cc(C)nc3ccc(Br)cc23)cc1	94.2%	20.2%	102%	68.5%	85.8%	99.7	82.7%	102%	96	57.9%	100%	99.9	99.7		81.4	84.9%	90.5%	84.4%	91.6	94%
O=C(/C=C/c1c(-c2ccc(Cl)cc2)nn(-c2ccccc2)c1C(F)(F)F)c1ccc(Cl)cc1	108%		104%	79.5%	88.4%	105	96.5%	102%	104	77.7%	89.9%	86.1	96.1	86.3%	92.2	85.3%	82.5%	75%		90.5%
C=C(CBr)[C@@H]1CC[C@]2(COC(C)=O)CC[C@]3(C)[C@H](CC[C@@H]4[C@@]5(C)CCCNC(C)(C)[C@@H]5CC[C@]43C)[C@@H]12	66.3%		71%	65.6%	56%	50.3	59.5%	49.7%	23.4	24.8%	29.1%	79.8	64.2	37%	12.9	19.9%	24.8%	23.5%	60.7	40%
COC(=O)N[C@H]1CCc2c(Cl)c(OC)c(OC)c(OC)c2-c2ccc(SC)c(=O)cc21	-11.1% (active)	7.05% (active)	36.8%	-2.11% (active)	20.3%	20.2	12%	-0.571% (active)	68.3	9.73% (active)	13%	28	26.3	21.5%	21.1	-37.4% (active)	36.9%	13.3%	60.8	
O=C1/C=C/[C@@H](O)[C@@H]2C[C@@H](O)C[C@H]2/C=C/CCC[C@H](CCc2ccc3ncccc3c2)O1	13.5%		-17.8% (active)	-43% (active)	-32.6% (active)	15.2	1.79% (active)	19.2%	19.3	6.02% (active)	-19.6% (active)	33.2	28.9	21.7%	18.3	-95.8% (active)	4.66% (active)	-66.5% (active)		6.52% (active)
NS(=O)(=O)c1ccc(CCN2C(=O)c3cc(Cl)c(Cl)cc3C2=O)cc1	104%		110%	107%	120%	98.1	99.7%	106%	99.7	103%	89.3%	98.3	109	102%	99.2	105%	103%	98.2%	110	106%

Reference: PubChem BioAssay (NCI)
